Results published in the supplement of paper PMC6555819.

Experiments:
Experiment in all cases: PBM binding z-score (relative to random genomic background probes); higher = stronger binding; sequences stand for … in GC…GCGATTGACAGCGTAGAATGAAGG
[1] = test system: PPARg:RXRa DBDmut IVT, anti-RXR (DBD mutation: RXRa K156A/R161A, NR concentration 270 nM, RXRa partner concentration 90 nM)
Outline: (§1)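 Custom Agilent 4×180K protein-binding microarrays carried double-stranded probes, each with a 34-nt variable region. These regions held direct-repeat seeds, single-nucleotide variants, half-site ablations and random human genomic background sequences. Ligand-free nuclear receptor dimers were incubated on the arrays for 1 h, antibodies against each partner (one per run) detected binding, and scanned fluorescence was regression-normalized. Binding z-scores take the random background probes as reference.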

[2] = test system: PPARg:RXRa IVT, anti-PPARg (NR concentration 270 nM, RXRa partner concentration 90 nM)
Outline: as §1

[3] = test system: PPARg DBDmut:RXRa IVT, anti-PPARg (DBD mutation: PPARg1 K132A/R137A, NR concentration 270 nM, RXRa partner concentration 90 nM)
Outline: as §1

[4] = test system: PPARg DBDmut IVT, anti-PPARg (DBD mutation: PPARg1 K132A/R137A, NR concentration 270 nM)
Outline: as §1

[5] = test system: PPARg homodimer (NR concentration 180 nM)
Outline: as §1

[6] = test system: PXR:RXRa (NR concentration 270 nM, RXRa partner concentration 90 nM)
Outline: as §1

[7] = test system: PXR homodimer (NR concentration 270 nM)
Outline: as §1

[8] = test system: RARa:RXR (NR concentration 270 nM, RXRa partner concentration 90 nM)
Outline: as §1

[9] = test system: RARa homodimer (NR concentration 270 nM)
Outline: as §1

[10] = test system: RARb:RXRa (NR concentration 270 nM, RXRa partner concentration 90 nM)
Outline: as §1

| Sequence | PBM binding z-score [1] | PBM binding z-score [2] | PBM binding z-score [3] | PBM binding z-score [4] | PBM binding z-score [5] | PBM binding z-score [6] | PBM binding z-score [7] | PBM binding z-score [8] | PBM binding z-score [9] | PBM binding z-score [10] |
| --- | --- | --- | --- | --- | --- | --- | --- | --- | --- | --- |
| CCTACTGGCCCAAAAAGGTCATTGATGCCGATAA | 0.453 | 1.52 | -0.0321 | -0.749 | 3.4 | 4.99 | 2.07 | 5.65 | 2.16 | 3.99 |
| CGTCCTAGGTCAGCAGGTCAGTGAAAGCGACGTG | 3.21 | 3.44 | -0.463 | -0.745 | 1.79 | 1.75 | -0.5 | 2.64 | -0.501 | 4.39 |
| TCAGACAGGTGACGGTAACTCAGGTACGCAGTCG | 2.24 | 1.37 | 0.209 | 0.0566 | 0.126 | 0.109 | -0.211 | 0.171 | 0.103 | 0.885 |
| CCGACTGGGCCAAGGTCATTGATCAGTCAAAGCA | 2.08 | 2.75 | -1.14 | -0.87 | 2.42 | 3.48 | 0.921 | 3.76 | 0.257 | 3.26 |
| TCATATAGGGAAACAGGTGAAAGTCCGTAAGTTA | 3.73 | 2.71 | 0.703 | 0.846 | 1.02 | 0.713 | 0.608 | 0.541 | 1.28 | 0.516 |
| AGTCACAGTTCAGGACGAGGTAACGTAAAGCACG | -0.095 | 0.996 | 0.513 | 0.376 | 0.443 | 1.13 | 0.45 | 1.52 | 0.51 | 2.08 |
| ATCTCTAGGTAGAGATAGTTCAGTGAATGCAAAT | -0.289 | 0.0847 | 0.624 | 0.987 | 0.293 | 0.338 | 0.253 | 0.641 | 0.194 | 0.242 |
| GCTAGCAGGACATTTGGGTCACTCAATGACGGGC | 1.29 | 2.12 | -1.17 | -1.5 | -0.156 | 0.607 | 0.862 | 0.611 | -0.875 | 1.16 |
| CCTAGTTGGTCAACGTCACACACGCTATAGGTAC | 2.03 | 1.8 | 0.867 | 0.424 | 1.37 | 0.444 | 0.536 | 0.716 | 1.34 | 1.21 |
| CGTCCAAGGTCTATGCTAGGTCAGTGAAAGCATT | 0.0727 | 0.505 | -1.49 | -0.699 | 0.128 | 0.421 | -0.113 | 1.03 | 0.289 | 1.62 |
| CTTGCTAGGTCATGGTCAGCTAATCTACAGTATG | 4.97 | 4.72 | 0.897 | 0.605 | 1.37 | 1.45 | -0.306 | 2.48 | 0.17 | 3.66 |
| GCTAGTAGTTGAAAGGGCAACCGAATGATTCTCG | 0.195 | 1.26 | -0.638 | -0.335 | 1.55 | 0.658 | -0.0187 | 1.47 | -1.01 | 1.88 |
| CGAACTAGGTCAGAAGAGGACAGTGAAGGATGAT | 7.13 | 7.32 | 3.38 | 1.51 | 1.15 | 2.5 | -0.0219 | 2.42 | 0.202 | 3.05 |
| TCTCAAAGTTCAAAGGTAACGTAAGTATCCACAC | 2.92 | 1.65 | 0.898 | 1.45 | 3.16 | 5.66 | 4.17 | 6.13 | 2.08 | 5.15 |
| CCTGCTAGGTGAATGGTCAGCTAAAGCAGCTCGC | 3.48 | 2.62 | -0.739 | -1.37 | -0.377 | -0.698 | -0.722 | -0.44 | -1.03 | 1 |
| CCTTACTGGTCACTCCAGGTTATAGCATCGGAGT | 0.949 | 1.07 | 0.287 | 0.23 | 0.774 | 0.989 | 0.586 | 0.883 | 1.05 | 1.53 |
| TTAATGAGGTTATAAGATCAGGGAACGTTGCAAA | 2.84 | 2.61 | 1.48 | 1.53 | 0.917 | 1.11 | 0.494 | 1.66 | 1.23 | 1.27 |
| TCATATAGGTAATACACGTGAAAGTCGGCATCTA | 3.9 | 2.2 | 1.1 | 1.42 | 1.33 | 0.683 | 0.547 | 0.919 | 1.56 | 0.414 |
| ACTAGCAGGCCAAGGGTCGCTCAAGATTAGTCCG | 0.554 | 1.95 | -0.249 | -1.1 | 0.333 | 0.247 | -0.683 | 0.951 | -0.617 | 1.35 |
| GCGACTGGGGCAAAGCAGGTTACCAAAAGGTTGG | 4.78 | 3.6 | -0.303 | -0.695 | -0.131 | 0.48 | -0.452 | 0.862 | -0.773 | 1.02 |
| CCTCGGACGACAGAAGGTCAGAGCTGTCCGCTTT | -0.0338 | -0.307 | -1.28 | -2.04 | 1.12 | 1.35 | -0.144 | 2.01 | -0.163 | 2.67 |
| TAGCCTAGGTAAGATCGGGCCAGTATACGCTATA | -0.504 | -0.0138 | -2.06 | -1.02 | -0.948 | -0.638 | -0.73 | -0.261 | -1.46 | -1.22 |
